Data reported in PubChem BioAssay.
The source made the active and inactive calls.

Columns and labels:
[1] = tested on: XIP peptide (Xip251-270) binding; test: small-molecule binders of XIP peptide, primary screen, biochemical, small-molecule microarray, fluorescence 635/667 nm, 0.1 µg/mL protein (AID 1182); conditions: fluorescent protein binding, 635 nm, higher = more signal, called active from +8 up or from −8 down
XIP peptide (Xip251-270) = test: small-molecule binders of XIP peptide, primary screen, biochemical, small-molecule microarray, fluorescence 635/667 nm, 0.5 µg/mL protein (AID 1183); conditions: small-molecule microarray binding, fluorescence 635 nm; higher = more signal
[2] = Plasmodium falciparum growth inhibition, primary screen, strain 3D7, DAPI fluorescence, 100 nL (AID 1184);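 note: parasites grown inside human red blood cells in medium with human serum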; conditions: P. falciparum 3D7 growth, 3 d, higher = more signal
[3] = biological target: Homeobox protein Hox-A13 (Mus musculus) (UniProt Q62424); test: inhibitors of HoxA13-DNA binding, primary screen, biochemical, fluorescence polarization, labeled oligonucleotide (AID 1185); conditions: 15 min, higher = more signal, called active from +8 up or from −8 down
Chain of Homeobox protein Hox-A13 (Mus musculus) (Q62424 whole entry, looked up): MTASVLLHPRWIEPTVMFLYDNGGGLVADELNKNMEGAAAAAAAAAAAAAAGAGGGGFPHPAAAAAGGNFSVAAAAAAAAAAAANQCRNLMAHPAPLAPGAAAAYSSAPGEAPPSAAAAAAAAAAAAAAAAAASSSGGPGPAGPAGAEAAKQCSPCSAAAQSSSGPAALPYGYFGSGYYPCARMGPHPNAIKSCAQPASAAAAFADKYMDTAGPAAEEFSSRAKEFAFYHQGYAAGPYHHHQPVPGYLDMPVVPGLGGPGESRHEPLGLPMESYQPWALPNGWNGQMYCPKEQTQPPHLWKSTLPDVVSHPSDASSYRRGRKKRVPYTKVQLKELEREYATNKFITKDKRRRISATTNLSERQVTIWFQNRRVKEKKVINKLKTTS

SMILES | composite z-score [1] | composite z-score (XIP peptide (Xip251-270)) | z-score [2] | z-score [3]
CCOC(=O)[C@H](CC(C)C)NC(=O)CCC1CC(OC(=O)NCc2cccc3ccccc23)CC2(CCCC(COC(=O)NCc3ccncc3)O2)O1 (stereo partly drawn) | 1.56 (inactive) | 0.53 | -0.652 | -6.29 (inactive)
CCCNC(=O)OC[C@H]1O[C@H](CCON=C(C)CCN2CCc3nc(CC)c(CC)cc3C2)C=C[C@@H]1Oc1ccc(OC)cc1 | -0.339 (inactive) | 0.27 | -2.17 | -5.98 (inactive)
CON=C(C)CCC(=O)OC[C@H]1O[C@H](c2ccccc2)C=C[C@@H]1Oc1ccc(OC)cc1 | 0.103 (inactive) | 0.19 | -0.442 | -4.5 (inactive)
COc1ccc(COC(=O)NN=C2C[C@@H](O)[C@@H](O)[C@@H]3[C@@H]4C(=O)N(Cc5ccccc5)C(=O)[C@@H]4CC[C@H]23)cc1 | 0.0712 (inactive) | -0.0564 | 0.908 | -1.81 (inactive)
CCOC(=O)NN=C1C[C@@H](O)[C@@H](O)[C@@H]2[C@@H]3C(=O)N([C@@H](C)c4ccccc4)C(=O)[C@@H]3CC[C@@H]12 | -0.235 (inactive) | 0.519 | 0.156 | -1.84 (inactive)
COC(=O)[C@H](C)NC(=O)CCC1CC(OC(=O)NCc2cccc3ccccc23)CC2(CCCC(COC(=O)NCC(c3ccccc3)c3ccccc3)O2)O1 (stereo partly drawn) | 0.519 (inactive) | 0.583 | -1.87 | -4.01 (inactive)
CCOC(=O)NN=C1C[C@@H](O)[C@@H](O)[C@@H]2[C@@H]3C(=O)N(C(C)(C)C)C(=O)[C@@H]3CC[C@H]12 | -0.188 (inactive) | 0.29 | 0.202 | 0.772 (inactive)
